High-throughput results (PubChem BioAssay)
Sampled rows, rich in hits. Any-hit rate of the full collection: about 7.8%.
Hedgehog inh – Sonic Hedgehog pathway inhibition; Shh-LIGHT2 Gli-luciferase reporter, 30 h; AID 2313; actives 2.1% (n = 22,000); inhibition, % (no concentration beside the values);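 active means mean inhibition across valid replicates above about 65%, limit read from the data; inconclusive means mean under the limit, yet half or more replicates past it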;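 further: pathway switched on by Shh-conditioned medium diluted 1 in 25 in low serum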
MITF inh – blocks MITF activity; actives 0.28% (n = 37,000); inhibition, % (no concentration beside the values); TRPM1 promoter luciferase, luminescence, 24 h; in the data active means inhibition above about 85%; inconclusive means no clear call, values can overlap the other calls; inactive means below about 68%;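 further: human melanocyte line stably carrying TRPM1 promoter luciferase reporter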
NOMO-1 viab – STK33 inhibitor candidate reducing NOMO-1 cell viability; actives 7.5% (n = 37,000); AID 2330; inhibition, % (test concentration not listed); NOMO-1 AML viability, CellTiter-Glo luminescence, 72 h; in the data active means inhibition above about 80%; inconclusive means no clear call, values can overlap the other calls
PD-1 reversal – activators reversing PD-1 mediated T-cell inhibition. 29,000 tested, under 10 active. activation, % (no concentration beside the values). primary human CD4 T cells, PD-L1 beads, CellTiter-Glo 96 h; call rule not given here
Each line names hits and unclear results; the compound was inactive in the other large screens.

CSc1ccccc1NC(=O)CN(c1ccc(Cl)cc1)S(C)(=O)=O	none (no result: Hedgehog inh)
C[C@H](CO)N1C[C@H](C)[C@@H](CN(C)Cc2ccc(C(F)(F)F)cc2)Oc2ccc(NC(=O)Nc3ccccc3)cc2C1=O	none (no result: PD-1 reversal)
COc1ccc(NC(=O)COc2ccc(CO)cc2OC)cc1	none (no result: Hedgehog inh, PD-1 reversal)
C[C@H]1CN([C@@H](C)CO)C(=O)c2cc(NC(=O)Nc3cccc4ccccc34)ccc2O[C@H]1CN(C)Cc1ccccc1	none
CC1=CC(=O)C2=C(C)CC[C@@H]3[C@H](OC(=O)[C@H]3C)[C@@H]12	none (no result: PD-1 reversal)
C[C@H]1CN([C@@H](C)CO)C(=O)Cc2cc(N(C)C)ccc2O[C@H]1CN(C)Cc1ccc(Cl)c(Cl)c1	none
C[C@@H]1CN([C@@H](C)CO)C(=O)c2cccc(NC(=O)Nc3ccc(F)cc3)c2O[C@@H]1CN(C)C(=O)Nc1cccc2ccccc12	Hedgehog inh inconclusive, NOMO-1 viab 96
CCOc1ccc(NC(=O)CCNC(=O)c2cn(-c3cccc(OC)c3)c(=O)c3ccccc23)cc1	none
C[C@H]1CN([C@@H](C)CO)C(=O)Cc2cc(NC(=O)Nc3ccc(F)cc3)ccc2O[C@@H]1CN(C)CC1CC1	none
COc1ccc(CC(=O)Nc2cccc(-c3nc4cc5ccccc5cc4[nH]3)c2)cc1	NOMO-1 viab 135 (no result: Hedgehog inh)
C[C@@H]1CCCCO[C@@H](CN(C)C(=O)Nc2ccc(C(F)(F)F)cc2)[C@@H](C)CN([C@H](C)CO)C(=O)c2cc(NS(=O)(=O)c3cccs3)ccc2O1	Hedgehog inh 83, NOMO-1 viab 114
C[C@H](CO)N1C[C@H](C)[C@@H](CN(C)C(=O)Nc2ccc(F)cc2)Oc2c(NC(=O)Nc3cccc4ccccc34)cccc2C1=O	none
Clc1ccc(CO/N=C(\Cn2ccnc2)c2ccc(Cl)cc2Cl)c(Cl)c1	Hedgehog inh 104, MITF inh 93, NOMO-1 viab 110 (no result: PD-1 reversal)
O=C1/C(=C/c2ccco2)N=C(c2ccccc2)N1/N=C/c1ccc(F)cc1	none
Cc1ccc(S(=O)(=O)Nc2ccc3c(c2)CC(=O)N([C@@H](C)CO)C[C@@H](C)[C@@H](CN(C)Cc2ccc(C(=O)Nc4ccccc4N)cc2)O3)cc1	NOMO-1 viab 109 (no result: Hedgehog inh)
CC1=Nc2ccc(C(F)(F)F)cc2C1(C)C	none
c1ccc2c(c1)n(CCN1CCOCC1)c1nc(C34CC5CC(CC(C5)C3)C4)cn21	none (no result: Hedgehog inh, PD-1 reversal)
CCC(=O)N1c2ccccc2-c2nnc(SC)nc2OC1c1ccccc1 (configuration not stated)	none
CC(Oc1ccc(Cl)cc1Cl)C(=O)Nc1cccc(-c2nnc(-c3ccccc3)o2)c1 (configuration not stated)	none (no result: Hedgehog inh)
COc1ccc(NC(=O)N(C)C[C@H]2Oc3ccc(NS(=O)(=O)c4cn(C)cn4)cc3CC(=O)N([C@H](C)CO)C[C@H]2C)cc1	none
Cc1cc(NC(=O)CN(c2ccc(Cl)c(C(F)(F)F)c2)S(C)(=O)=O)ccc1Br	NOMO-1 viab 103 (no result: Hedgehog inh)
CCc1cc(C)cc(OCCn2cc(C=C3C(=O)NC(=O)NC3=O)c3ccccc32)c1	NOMO-1 viab 122
COc1ccc(S(=O)(=O)N(C)C[C@H]2Oc3ccc(NC(=O)Nc4ccc(C(F)(F)F)cc4)cc3C(=O)N([C@H](C)CO)C[C@H]2C)cc1	NOMO-1 viab 88.1
C[C@H](CO)N1C[C@H](C)[C@H](CN(C)Cc2ccc(C(F)(F)F)cc2)Oc2ccc(NC(=O)Cc3cn(C)c4ccccc34)cc2C1=O	none (no result: Hedgehog inh)
CC1C(O)C(N(C)C)CC2COCC21 (configuration not stated)	none
C[C@@H]1CN([C@@H](C)CO)C(=O)Cc2cc(NC(=O)Nc3ccc(C(F)(F)F)cc3)ccc2O[C@@H]1CN(C)Cc1ccc2c(c1)OCO2	NOMO-1 viab 122.4 (no result: PD-1 reversal)
CSC(=Nc1c(C)cccc1C)N(C)C	none
Cc1ccc(NC(=O)CN(c2ccc(Cl)c(C(F)(F)F)c2)S(C)(=O)=O)cc1Cl	none (no result: Hedgehog inh, PD-1 reversal)
COc1ccc(NC(=O)Nc2ccc3c(c2)CC(=O)N([C@@H](C)CO)C[C@H](C)[C@H](CN(C)C(=O)Nc2ccc(C(F)(F)F)cc2)O3)cc1	none (no result: PD-1 reversal)
Cn1c(SCC(=O)Nc2ccc(Cl)c(Cl)c2)nnc1-c1ccc(Cl)c(Cl)c1	NOMO-1 viab 106 (no result: Hedgehog inh, PD-1 reversal)
O=C(CSc1nc(-c2ccccc2)c(-c2ccccc2)[nH]1)Nc1ccccc1F	none (no result: Hedgehog inh)
C[C@H]1CN([C@@H](C)CO)C(=O)c2cccc(NC(=O)Nc3ccc(C(F)(F)F)cc3)c2O[C@@H]1CN(C)Cc1ccc(Cl)c(Cl)c1	NOMO-1 viab 107
Cc1ccc(-c2noc(CN(C(=O)c3ccccc3-c3ccccc3)C(C)C)n2)cc1	NOMO-1 viab 87 (no result: Hedgehog inh, PD-1 reversal)
CC(C)(C)c1ccc(-c2nnc(SCC(=O)Nc3ccccc3)n2-c2ccccc2)cc1	NOMO-1 viab 113 (no result: Hedgehog inh)
C=CCC1C(=O)N(S(=O)(=O)c2ccc(Cl)cc2)N=C1CCC (configuration not stated)	Hedgehog inh inconclusive, NOMO-1 viab 110
CCOC(=O)COc1ccc(-c2nc3c([nH]2)c(=O)n(C)c(=O)n3C)cc1OC	NOMO-1 viab 149 (no result: Hedgehog inh)
O=[N+]([O-])c1ccc(NCCNS(=O)(=O)c2ccc(Br)cc2)cc1	none (no result: Hedgehog inh)
C[C@H]1CN([C@@H](C)CO)C(=O)c2cc(NC(=O)Cc3cn(C)c4ccccc34)ccc2O[C@H]1CN(C)Cc1ccccc1	NOMO-1 viab 84 (no result: Hedgehog inh)
O=C1/C(=C/c2ccc(-c3nn[nH]n3)cc2)C(c2ccccc2)Oc2ccccc21 (configuration not stated)	Hedgehog inh 74
COc1ccc(NC(=O)Nc2cccc3c2O[C@@H](CN(C)Cc2ccc(Cl)c(Cl)c2)[C@@H](C)CN([C@@H](C)CO)C3=O)cc1	NOMO-1 viab 121 (no result: Hedgehog inh)
C[C@@H]1CN([C@@H](C)CO)C(=O)c2cc(NC(=O)Nc3cccc4ccccc34)ccc2O[C@@H]1CN(C)CC1CCCCC1	NOMO-1 viab 118
C[C@@H]1CN([C@H](C)CO)C(=O)Cc2cc(NC(=O)Nc3ccc(C(F)(F)F)cc3)ccc2O[C@H]1CN(C)Cc1ccc(C(=O)O)cc1	none
Cc1cc(Cl)ccc1NC(=O)CN(c1cccc(Cl)c1)S(C)(=O)=O	none (no result: Hedgehog inh)
O=C(O)[C@H]1O[C@@H](Oc2cc(O)c3c(=O)c(-c4ccc(O)cc4)coc3c2)[C@H](O)[C@@H](O)[C@@H]1O	NOMO-1 viab 108
C[C@H]1CN([C@@H](C)CO)C(=O)Cc2cc(NC(=O)Nc3ccc(F)cc3)ccc2O[C@H]1CN(C)CC1CCCCC1	NOMO-1 viab 105
C/C=C(/C)C(=O)O[C@H]1C=C(CO)C(=O)[C@H](OC(=O)/C(C)=C/CO)[C@H]1C(C)C	MITF inh 106, NOMO-1 viab 122
C[C@@H]1CN([C@H](C)CO)C(=O)Cc2cc(NC(=O)Nc3ccccc3)ccc2O[C@@H]1CN(C)Cc1ccc(Cl)c(Cl)c1	NOMO-1 viab 99
O=C1OC(c2ccccc2)=N/C1=C\c1ccccc1C(F)(F)F	none (no result: Hedgehog inh)
C[C@H]1CN([C@@H](C)CO)C(=O)Cc2cc(NC(=O)Nc3ccc(C(F)(F)F)cc3)ccc2O[C@@H]1CN(C)C(=O)NC1CCCCC1	none
